Compounds with a hit are over-represented: about 1.4% of the library has one in this group of screens.
MenB inh: Mtb MenB enzyme inhibition | P9WNP5 | MenB enzyme assay, absorbance read-out | inhibition, % (test concentration not listed) | 100,000 tested, 0.43% active | AID 540299; in the data active = inhibition above about 21%, passing the limit was not always enough
Target sequence (P9WNP5 whole entry, looked up): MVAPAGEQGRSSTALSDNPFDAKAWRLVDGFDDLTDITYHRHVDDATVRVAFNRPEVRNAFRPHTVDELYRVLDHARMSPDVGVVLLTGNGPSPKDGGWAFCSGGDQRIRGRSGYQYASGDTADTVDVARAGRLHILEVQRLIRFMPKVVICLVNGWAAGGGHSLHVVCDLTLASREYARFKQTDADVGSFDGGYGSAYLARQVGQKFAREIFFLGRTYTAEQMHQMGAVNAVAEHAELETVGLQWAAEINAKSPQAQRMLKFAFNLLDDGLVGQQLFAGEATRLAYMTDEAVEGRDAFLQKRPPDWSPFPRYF
AID504770: growth inhibitors of E. coli YBA685 in a screen for V. cholerae RctB (chromosome II replication) inhibitors; z-score (concentration not given with the values); 130,000 tested, 0.27% active; E. coli YBA685 rctB-dependent plasmid, OD600 growth, 3 h; stronger effect = lower value; in the data active = z-score below about -2, passing the limit was not always enough
Mtb MbtI inh: MbtI salicylate synthase inhibition; AID 493033; inhibition, % (no concentration beside the values); 100,000 tested, 0.89% active; purified MbtI enzyme, fluorescence intensity read-out; P9WFX0; in the data active = inhibition mostly above about 56%, no sharp cut-off; inactive = mostly below about 77%
PV pol inh: inhibitors of poliovirus RNA polymerase binding and polymerization | % elongation, % (compound at 16.7 µg/mL) | 150,000 tested, 0.66% active | AID 588519 | P03300 | poliovirus polymerase elongation, fluorescence polarization; stronger effect = lower value; in the data active = % elongation below about 90%
Numbers stand for hits; n = inactive; x = no result shown; ! = not active in a repeat.

SMILES	MenB inh	AID504770	Mtb MbtI inh	PV pol inh
c1ccc(-c2nnc(-c3cccnc3)nc2-c2ccccc2)cc1	n	n	n	n
CN(C)S(=O)(=O)c1ccc2c(c1)oc(=O)n2C	27	n	n	n
Cc1nn(-c2ccccc2)c(Cl)c1C1N2CCCN1CC2 (stereo unspecified)	33	n	n	n
O=C(O)CCC(C(=O)O)N1C(=O)/C(=C/C=C/c2ccco2)SC1=S (stereo unspecified)	n	n	n	89.0
COc1ccc(C(=O)NCC23C=CC(O2)C2C(=O)N(c4ccccc4C)C(=O)C23)cc1 (stereo unspecified)	n	n	65	n
CCOC(=O)c1c(N)sc(N)c1C(=O)OCC	n	n	97.1	n
CCCc1nc(=S)[nH][nH]1	n	n	n	n
O=C(O)c1cccc(S(=O)(=O)N2CCCCC2)c1	n	n	n	n
N/C(=N/O)c1ccccc1N	42	n	n	n
Cc1ccccc1NC(=O)Cn1c(=O)n(C2CCCC2)c(=O)c2ccccc21	x	n	x	x
CCn1cc(C(=O)O)c(=O)c2cc(Cl)ccc21	x	n	x	x
CCSc1ccccc1C(=O)NCCCn1ccnc1	40	n	n	n
Cc1ccc(S(=O)(=O)N(C)c2ccccc2)cc1	n	n	n	n
CN(N)P(=S)(c1ccccc1)N(C)N	n	n	93.4	76.0
CC(C(=O)N(C)Cc1ccccc1)n1ccc2cc(S(=O)(=O)N3CCCCCC3)ccc21 (stereo unspecified)	n	n	n	n
O=C(NCc1ccccc1)Nc1ccc(Cl)cc1	n	n	n	n
CCC(C)NC(=O)CCC(=O)NNc1nc2ccccc2c2nc(C)nn12 (stereo unspecified)	x	x	x	36.0
CCN(CC)NC(=S)Nc1ccccc1	n	n	n	n
O=c1ccc2cc3c([nH]c4ccc(Br)cc43)oc-2c1O	n	n	97	n
CC1CC(C)CN(CCN)C1 (stereo unspecified)	52	n	n	n
O=C(c1cnccn1)N(Cc1ccc(Cl)cc1)Cc1cc2cc3c(cc2[nH]c1=O)OCCO3	25	n	n	n
N#CC1=C2SCN(C3CCCCC3)CN2C(=O)CC1c1ccc(Br)cc1 (stereo unspecified)	x	x	x	n
Nc1nnnn1/N=C1/C(=O)Nc2ccc(Br)cc21	n	n	x	72
C[N+]1(C)CCOC12CCCCC2	45	n	n	n
N#C/C(=C(/O)CSc1nc2ccccc2o1)c1nc2ccccc2[nH]1	n	n	n	n
SMILES	MenB inh	AID504770	Mtb MbtI inh	PV pol inh
O=C1/C(=C/c2cc3ccccc3o2)CC/C1=C\c1cc2ccccc2o1	n	n	n	n
CN1C(=O)C(=C/C=C/c2ccccc2)C(=O)N(C)C1=O	n	n	82	n
COC1(NS(=O)(=O)c2ccc(C)cc2)C(C)=CC(=O)C=C1C	x	n	94	x
Cn1cccc1C(=O)NC(=O)CSc1nc2ncc(Cl)cc2[nH]1	n	n	n	n
Cc1ccc(CCC(=O)O)cc1	x	n	x	x
c1ccc(-c2ccc(-c3ccccn3)nc2)nc1	x	-2.4	x	x
C=C(C)CN(CC)C(=O)CSc1nc2ncc(Cl)cc2[nH]1	n	n	n	88.0
O=C(CC12CC3CC(CC(C3)C1)C2)NCC(=O)N1CCN(Cc2ccccc2)CC1	n	n	n	n
C=CCn1c(CSCc2ccc(F)cc2)n[nH]c1=S	n	n	64	n
COc1cccc(C(=O)CC#N)c1	n	n	n	n
COC(=O)c1c(NC(=S)NCc2ccco2)sc2c1CCC(C)C2 (stereo unspecified)	n	n	n	n
CCN(CC)C(=O)COc1cccc2ccccc12	n	n	n	n
COC(=O)c1cc(-c2ccco2)nc2c1cnn2Cc1ccc2c(c1)OCO2	n	n	n	71
COC(=O)c1cnc(NN2C(=O)C=C(C)C2=O)nc1C(F)(F)F	n	n	53	n
CC(C)Cn1c(O)c(N=NC(=S)NC(C)C)c2ccccc21	n	n	n	n
N#CSC(C#N)Cc1ccc(Cl)c(Cl)c1 (stereo unspecified)	x	-4.15	89.1	n
COC(=O)c1ccc(NC(=S)Nc2cc(C)[nH]n2)cc1	n	n	n	n
COc1ccc(C2C(C#N)=C(N)SC3C(=O)N(c4ccc(Br)cc4)C(=O)C32)cc1 (stereo unspecified)	n	n	x	77
N=C1C(c2nc3ccccc3s2)=C(O)CN1N1C(=O)c2ccccc2C1=O	n	n	n	89
O=C1CC(N2CCCC2)C(=O)N1c1ccccc1 (stereo unspecified)	n	n	63	n
Cc1ccccc1OCc1nnc(SCC(=O)N(Cc2ccccc2)C(C)(C)C)o1	n	n	n	n
CCn1cc(C(=O)O)c(=O)c2cc(F)c(N3CCN(C(=O)c4ccc(F)cc4)CC3)cc21	n	-3.7	n	n
COc1cccc(OC)c1C(=O)ON=C1C=CC(=O)C=C1	n	n	82.7	n
Cc1c(C(=O)Nc2cc(-c3cccc(F)c3)no2)sc2nc3n(c(=O)c12)CCCCC3	n	n	n	n
CN(C)C(=S)Nc1ccccc1N1CCOCC1	n	n	95	n
SMILES	MenB inh	AID504770	Mtb MbtI inh	PV pol inh
CC1CCC[S+](c2cc(O)ccc2O)C1 (stereo unspecified)	n	n	101	n
Cc1cc(C)n2cc(CN3CCOCC3)nc2n1	x	n	x	x
NCCNCC1COC2(CCCCCCCCCCC2)O1 (stereo unspecified)	n	-2.9	n	n
CCn1c(O)c(N=NC(N)=S)c2ccccc21	n	n	n	76
COC(=O)c1cc2cccc(OC)c2oc1=O	n	n	n	n
CCOC(=O)CCc1c(C)nc2ncnn2c1C	x	n	n	x
CCNC(=S)Nc1ccccc1	n	n	n	n
COc1cccc(C(=O)CS)c1	n	n	87	n
COc1ccc(-n2nc3c(c2NC(C)=O)CS(=O)C3)cc1 (stereo unspecified)	x	x	n	x
CC1=C(C)C(=O)C(NCc2ccccn2)=CC1=O	n	n	n	66
CCN(CC)Cc1cc(O)c(CN(CC)CC)cc1O	x	n	94	n
COc1ccc2c(c1)CCc1sc(NC(=O)c3cccc(Br)c3)nc1-2	x	x	x	n
COC(=O)C(CO)NS(=O)(=O)c1ccc(C)cc1 (stereo unspecified)	x	n	x	x
O=C1C2CN3CN(C2)CC1(c1ccccc1)C3	34	n	n	n
CCCOC(=O)Cn1cnc2sc(C)c(C)c2c1=O	n	n	x	n
O=C1C=CC(=O)N1c1ccc(C(F)(F)F)cc1	x	n	x	x
N#C/C(=C(/O)CSc1n[nH]c(=O)[nH]c1=O)c1nc2ccccc2[nH]1	n	n	77	n
O=C(Cc1n[nH]c(=O)c2ccccc12)NCCc1ccccn1	n	n	n	n
Cc1n[nH]c(=S)n1/N=C\c1ccco1	n	n	n	90
O=C(O)c1cn(C2CC2)c2cc(N3CCN(C(=S)S)CC3)c(F)cc2c1=O	n	-8.3	x	n
C=CCOc1cccc(C(=O)NCCC)c1	n	n	n	n
COc1cc(NC(C)CCCN)c2ncccc2c1 (stereo unspecified)	n	n	n	58!
O=C(/C=C/c1cccs1)NCCCN1CCOCC1	x	n	n	n
CCN(CC)c1ccc(NS(=O)(=O)c2cc3[nH]c(=O)c(=O)[nH]c3cc2C)c(C)c1	x	x	x	85
COC(=O)c1cc(-c2ccc(Cl)cc2)on1	n	n	x	n
COc1ccc(Cc2nn3c(Cc4ccccc4)nnc3s2)cc1	n	n	93	n
COc1ccc(C(=O)n2c3c(c(=O)n2-c2ccccc2)Cc2ccc(OC)cc2O3)cc1	54	n	n	n
